According to PubChem BioAssay (NCATS):
“And” between values parts separate entries of the source, which are not always exact repeats. Identical values can stand only once. Records with an inconclusive call do not appear. The source made the active and inactive calls. Unless noted, the call rests on the fitted dose curve; in most records, active means well fitted curve in the direction sought with a large enough effect; inconclusive means small, poorly fitted or top-dose-only effect, or another doubt; inactive means no such curve, though single readings can be large; an effect the other way counts as inactive or inconclusive.

Columns and labels:
[1] = Cell Viability - NIH 3T3 (AID 541); details: NIH 3T3 cell viability, qHTS; activity change, negative = cytotoxicity: at 92.2 µM (top of the series);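 further: cells exposed to compound for 40 hours; plate controls were DMSO alone for no effect and tamoxifen positive control for full effect; nearly all actives have a fitted effect of over 25% in size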
How it was run: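 AC50 values reflect concentration-dependent loss of intracellular ATP in NIH 3T3 cells after 40 hr treatment in complete culture medium, quantified by luciferase-based luminescence.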

[2] = Cell Viability - LYMP2-017 (AID 972);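 further: cells exposed to compound for 24 hours at 37 °C; on the % scale 0 is the no-effect control and ±100 the full control effect; nearly all actives have a fitted effect of over 55% in size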
How it was run: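 Steps: plate 2500 lymphoblastoid cells per well; incubate 5 hr at 37 C; add compound across a concentration series and incubate 24 hr at 37 C; add CellTiter-Glo and read luminescence after 30 min at room temperature; fit Hill curves for AC50.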

[3] = target: Glucocorticoid receptor (Homo sapiens) (UniProt P04150); assay: qHTS assay for small molecule antagonists of glucocorticoid receptor signaling (AID 588533; active means well fitted inhibition curve with a large enough effect in the signal ratio, with a control signal flat, not every such curve was filed as active; the % refers to the signal ratio;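 further: cells stimulated with 2 nM dexamethasone as agonist; on the % scale 0 is the no-effect control and ±100 the full control effect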)
How it was run: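 Antagonist-mode qHTS: compound titrations added to GRE-bla HeLa cells, then dexamethasone 2 nM final; 18 h, 37 C. CCF4 FRET fluorescence normalized to dexamethasone and DMSO; IC50 from Hill fit.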

[4] = target: Peroxisome proliferator-activated receptor delta (Homo sapiens) (UniProt Q03181); assay: qHTS assay for small molecule agonists of peroxisome proliferator-activated receptor delta signaling (AID 588534; calls by dose curve;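 further: 0% = DMSO basal wells and 100% = positive control agonist at 10 µM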)
How it was run: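 Reporter cells were plated and held 5 hrs at 37 C before compounds were added. After 18 hrs at 37 C, CCF4 dye was loaded for 2 hrs at RT and fluorescence measured.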

[5] = qHTS assay for small molecule antagonists of peroxisome proliferator-activated receptor delta signaling (AID 588535; active means well fitted inhibition curve with a large enough effect in the signal ratio, with a control signal flat, not every such curve was filed as active; the % refers to the signal ratio;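 on max response: cells co-treated with a PPAR-delta agonist as stimulator during compound exposure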); details: HEK293T PPARd-UAS-bla, beta-lactamase FRET ratio, 18 h; 460 nm channel
How it was run: (§1)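 GeneBLAzer PPAR-delta-UAS-bla HEK293T cells in medium with 2% charcoal/dextran FBS were preincubated 5 hrs at 37 C, then given compounds, incubated 18 hrs at 37 C, and read by CCF4 beta-lactamase fluorescence; IC50 from Hill fits.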

[6] = target: Peroxisome proliferator-activated receptor delta (Homo sapiens) (UniProt Q03181); assay: as above
How it was run: as §1

[7] = target: Vitamin D3 receptor (Homo sapiens) (UniProt P11473); assay: qHTS assay for small molecule antagonists of vitamin D receptor signaling (AID 588541; calls by dose curve;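 further: receptor activated by calcitriol during compound treatment; on the % scale 0 is the no-effect control and ±100 the full control effect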)
How it was run: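 VDR-UAS-bla HEK293T cells (2000/well, 2% charcoal-stripped FBS) were treated with titrated compounds plus 1-alpha,25-dihydroxyvitamin D3 (50 nM or 3 nM final) for 16 h at 37 C. CCF4 beta-lactamase fluorescence was read; Hill fits gave IC50.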

[8] = target: Vitamin D3 receptor (Homo sapiens) (UniProt P11473); assay: qHTS assay for small molecule agonists of vitamin D receptor signaling (AID 588543; calls by dose curve;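 further: 0% = DMSO basal and 100% = reference agonist control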)
How it was run: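 Reporter cells (HEK293T, VDR-UAS-bla) were seeded in medium with 2% charcoal-stripped serum and incubated 5 h, then compounds in concentration series were added for 16 h at 37 °C. Stimulation was scaled between DMSO basal and 50 nM 1α,25-dihydroxyvitamin D3.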

[9] = target: Thyroid hormone receptor beta (Homo sapiens) (UniProt P10828); assay: qHTS assay for small molecule antagonists of thyroid hormone receptor beta signaling (AID 588547; active means well fitted inhibition curve with a large enough effect in the signal ratio, with a control signal flat, not every such curve was filed as active; the % refers to the signal ratio;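 further: cells stimulated with 0.4 nM T3 agonist during compound exposure; on the % scale 0 is the no-effect control and ±100 the full control effect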); details: TR-UAS-bla HEK293, beta-lactamase ratio, antagonist mode, 18 h
How it was run: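 TR-UAS-bla GripTite HEK293 cells in 2% charcoal/dextran FBS medium were preincubated 4 h at 37 C, given compound (0.59 nM to 92 uM) plus 0.4 nM T3 (final) for 18 h, then CCF4 for 2 h at RT; Hill fit gave IC50.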

[10] = qHTS assay for small molecule activators of the nuclear factor-kappa B (NF-kB) signaling pathway (AID 651749; active means well fitted activation curve with a large enough effect in the signal ratio; the % refers to the signal ratio; further: % of control where 0% means no effect); details: NF-kB-bla ME-180 cells, beta-lactamase FRET ratio, 16 h; stronger effect = higher value
How it was run: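 ME-180 cells stably carrying a beta-lactamase reporter under an NF-kB response element were exposed to compound or DMSO vehicle for 16 hr at 37C, 5% CO2. Pathway activation was read by FRET, since reporter expression disrupts FRET.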

[11] = qHTS assay for small molecule agonists of the antioxidant response element (ARE) signaling pathway measured by Nrf2-dependant transcriptional activity (AID 720636; active means well fitted curve in the direction sought with a large enough effect in the repeat runs; an effect the other way counts as inactive or inconclusive;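 further: HepG2 cells with an ARE-driven luciferase reporter; % of control where 0% means no effect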)
How it was run: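 HepG2 ARE-luc reporter line, 1% dialyzed FBS; 6 hr attachment at 37 C, compound pinned in, 16 hr at 37 C/5% CO2; ONE-Glo, 30 min RT, luminescence read.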

[12] = Cellular Toxicity (caspase-3) Mesangial (AID 660);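 further: combined caspase 3 and 7 activity read by Caspase-Glo luminescence; cells exposed to compound for 16 h before the caspase read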
How it was run: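 Concentration-response qHTS: compound-induced rise in caspase 3/7 luminescence in human mesangial cells after 16 h, normalized to DMSO and 100 uM tamoxifen controls.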

[13] = Cell Viability - LYMP2-004 (AID 966);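 further: plate controls were DMSO only for no effect and tetraoctylammonium bromide control for full effect; nearly all actives have a fitted effect of over 65% in size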
How it was run: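 Acute toxicity is scored as a concentration-dependent drop in intracellular ATP, quantified by luciferase luminescence, in human lymphoblastoid cells exposed to compound for 24 hr. AC50 derives from Hill-equation modelling.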

[14] = target: Estrogen receptor (Homo sapiens) (UniProt P03372); assay: qHTS assay for small molecule agonists of estrogen receptor alpha signaling (AID 588514; calls by dose curve;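 further: 0% = vehicle only and 100% = reference agonist; nearly all actives have a fitted effect of over 70% in size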)
How it was run: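 Reporter-gene assay. […] controls beta-lactamase in HEK 293 GripTite cells; after 18 hrs with compound, CCF4 substrate is added for 2 hrs and fluorescence is read.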

[15] = target: Glucocorticoid receptor (Homo sapiens) (UniProt P04150); assay: qHTS assay for small molecule agonists of glucocorticoid receptor signaling (AID 588532; active means well fitted curve in the direction sought with a large enough effect in the signal ratio, with a control signal flat; the % refers to the signal ratio;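 further: 100% = dexamethasone at 0.1 µM and 0% = DMSO only wells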); details: HeLa MMTV-bla, beta-lactamase ratio, agonist, 18 h; stronger effect = higher value; percent of dexamethasone control, DMSO zero
How it was run: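 Stimulation of a glucocorticoid response element-driven beta-lactamase gene was measured in HeLa cells. Responses were scaled between DMSO basal and 0.1 uM dexamethasone, then fitted for half-maximal stimulation.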

[16] = target: Peroxisome proliferator-activated receptor gamma (Homo sapiens) (UniProt P37231); assay: qHTS assay for small molecule agonists of peroxisome proliferator-activated receptor gamma signaling (AID 588536; active means well fitted curve in the direction sought with a large enough effect in the signal ratio, with a control signal flat, not every such curve was filed as active; the % refers to the signal ratio;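 further: 0% = DMSO basal wells and 100% = rosiglitazone at 2 µM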)
How it was run: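 GeneBLAzer PPAR-gamma-UAS-bla HEK293 cells in 1% charcoal/dextran-treated FBS medium were treated 16 h at 37 C with compounds. Beta-lactamase activity was read by CCF4 ratio (460/530 nm). Response was normalized to 2 uM rosiglitazone (100%) and DMSO, then Hill-fitted for EC50 and efficacy.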

[17] = target: Peroxisome proliferator-activated receptor gamma (Homo sapiens) (UniProt P37231); assay: qHTS assay for small molecule antagonists of peroxisome proliferator-activated receptor gamma signaling (AID 588537; active means well fitted inhibition curve with a large enough effect in the signal ratio, with a control signal flat, not every such curve was filed as active; the % refers to the signal ratio;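 further: reporter cells co-stimulated with 50 nM rosiglitazone agonist during compound treatment; % of control where 0% means no effect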)
How it was run: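 PPAR-gamma-UAS-bla HEK293 cells (3000/well, 1% charcoal/dextran-stripped FBS) were preincubated 6-6.5 h at 37 C, given titrated compounds, then stimulated with 50 nM rosiglitazone for 16 h. Beta-lactamase activity was read with CCF4 dye; IC50 came from Hill fits.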

[18] = qHTS assay for small molecule agonists of the antioxidant response element (ARE) signaling pathway (AID 651741; active means well fitted activation curve with a large enough effect in the signal ratio; the % refers to the signal ratio; further: % of control where 0% means no effect)
How it was run: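 ARE-bla HepG2 cells (beta-lactamase reporter under ARE control) were plated at 2,000 cells/well, preincubated 5 h at 37 C/5% CO2, then treated with DMSO-dissolved compounds for 16 h at 37 C; LiveBLAzer B/G FRET substrate added, fluorescence read after 2 h at room temperature.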

[19] = qHTS assay for small molecule antagonists of the retinoid-related orphan receptor gamma (ROR-gamma) signaling pathway - cell viability counter screen (AID 720652; active means well fitted curve in the direction sought with a large enough effect in the repeat runs; an effect the other way counts as inactive or inconclusive;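 further: CHO reporter cells with doxycycline-induced ROR-gamma expression; compound exposure lasted 16 hr before ATP read; on the % scale 0 is the no-effect control and ±100 the full control effect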)
How it was run: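 Cytotoxicity is quantified via intracellular ATP (CellTiter-Glo luminescence) in doxycycline-induced CHO ROR response element-luciferase reporter cells treated with compound for 16 hr at 37 C, 5% CO2.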

[20] = target: Estrogen receptor (Homo sapiens) (UniProt P03372); assay: qHTS assay for small molecule antagonists of estrogen receptor alpha signaling (AID 588513; active means well fitted curve in the direction sought with a large enough effect in the signal ratio, with a control signal flat, not every such curve was filed as active; the % refers to the signal ratio; further: on the % scale 0 is the no-effect control and ±100 the full control effect)
How it was run: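 Fluorescence from CCF4 substrate after 2 h at room temperature gave reporter activity; cells had been exposed to compound and 0.5nM 17-beta-estradiol for 18 h at 37 C. Hill-equation fitting yielded IC50 and maximal response.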

Sequence of Peroxisome proliferator-activated receptor delta (Homo sapiens) (Q03181 whole entry, looked up): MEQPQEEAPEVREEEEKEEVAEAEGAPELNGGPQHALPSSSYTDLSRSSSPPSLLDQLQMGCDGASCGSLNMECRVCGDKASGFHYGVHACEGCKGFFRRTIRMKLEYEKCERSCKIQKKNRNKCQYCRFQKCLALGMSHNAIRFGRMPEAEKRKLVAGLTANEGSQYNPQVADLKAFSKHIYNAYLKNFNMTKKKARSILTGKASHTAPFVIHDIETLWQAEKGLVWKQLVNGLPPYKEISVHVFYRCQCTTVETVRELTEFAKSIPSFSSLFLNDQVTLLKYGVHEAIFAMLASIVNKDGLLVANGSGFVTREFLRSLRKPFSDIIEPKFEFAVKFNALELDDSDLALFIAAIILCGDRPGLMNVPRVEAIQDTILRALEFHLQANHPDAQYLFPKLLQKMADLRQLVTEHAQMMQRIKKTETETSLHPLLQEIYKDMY
Sequence of Estrogen receptor (Homo sapiens) (P03372 whole entry, looked up): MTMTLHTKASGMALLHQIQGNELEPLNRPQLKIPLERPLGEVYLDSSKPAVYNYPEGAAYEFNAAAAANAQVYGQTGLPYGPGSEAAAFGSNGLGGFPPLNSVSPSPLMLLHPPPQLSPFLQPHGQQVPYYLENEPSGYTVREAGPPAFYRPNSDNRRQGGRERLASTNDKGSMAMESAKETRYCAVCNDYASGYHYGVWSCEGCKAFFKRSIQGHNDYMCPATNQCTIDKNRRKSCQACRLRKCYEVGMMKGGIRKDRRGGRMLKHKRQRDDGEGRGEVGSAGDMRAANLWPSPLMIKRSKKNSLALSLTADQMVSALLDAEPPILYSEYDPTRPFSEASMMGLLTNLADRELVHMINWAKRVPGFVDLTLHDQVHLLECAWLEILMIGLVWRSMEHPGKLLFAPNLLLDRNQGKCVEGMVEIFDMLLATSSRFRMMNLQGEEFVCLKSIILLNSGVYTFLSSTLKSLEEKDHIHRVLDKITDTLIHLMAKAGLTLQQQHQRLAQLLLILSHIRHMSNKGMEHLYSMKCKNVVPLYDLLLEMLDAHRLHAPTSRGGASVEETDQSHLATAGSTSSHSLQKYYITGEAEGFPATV
Sequence of Thyroid hormone receptor beta (Homo sapiens) (P10828 whole entry, looked up): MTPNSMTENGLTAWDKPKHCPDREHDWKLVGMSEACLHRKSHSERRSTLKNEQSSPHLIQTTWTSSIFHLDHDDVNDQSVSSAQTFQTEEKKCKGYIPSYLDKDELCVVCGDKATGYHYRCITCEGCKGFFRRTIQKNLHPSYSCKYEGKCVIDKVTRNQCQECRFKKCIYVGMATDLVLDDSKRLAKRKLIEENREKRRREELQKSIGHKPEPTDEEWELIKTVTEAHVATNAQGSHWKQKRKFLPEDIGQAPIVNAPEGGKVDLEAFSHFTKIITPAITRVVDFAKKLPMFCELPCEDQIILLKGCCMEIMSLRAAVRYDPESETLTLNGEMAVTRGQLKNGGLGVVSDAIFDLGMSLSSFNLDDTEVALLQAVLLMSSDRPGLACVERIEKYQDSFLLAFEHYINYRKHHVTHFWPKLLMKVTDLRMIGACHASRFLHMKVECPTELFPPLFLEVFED
Sequence of Vitamin D3 receptor (Homo sapiens) (P11473 whole entry, looked up): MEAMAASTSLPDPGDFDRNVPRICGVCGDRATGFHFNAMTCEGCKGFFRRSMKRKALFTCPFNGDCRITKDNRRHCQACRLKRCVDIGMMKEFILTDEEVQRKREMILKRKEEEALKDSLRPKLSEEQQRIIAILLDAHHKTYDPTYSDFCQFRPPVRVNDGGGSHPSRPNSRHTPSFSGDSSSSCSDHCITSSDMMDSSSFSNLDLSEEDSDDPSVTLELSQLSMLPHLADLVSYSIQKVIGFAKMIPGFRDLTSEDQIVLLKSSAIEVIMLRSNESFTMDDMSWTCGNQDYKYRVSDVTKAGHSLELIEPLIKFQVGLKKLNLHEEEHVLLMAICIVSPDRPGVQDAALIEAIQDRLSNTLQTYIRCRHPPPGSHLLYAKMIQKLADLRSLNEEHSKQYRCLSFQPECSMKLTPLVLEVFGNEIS
Sequence of Peroxisome proliferator-activated receptor gamma (Homo sapiens) (P37231 whole entry, looked up): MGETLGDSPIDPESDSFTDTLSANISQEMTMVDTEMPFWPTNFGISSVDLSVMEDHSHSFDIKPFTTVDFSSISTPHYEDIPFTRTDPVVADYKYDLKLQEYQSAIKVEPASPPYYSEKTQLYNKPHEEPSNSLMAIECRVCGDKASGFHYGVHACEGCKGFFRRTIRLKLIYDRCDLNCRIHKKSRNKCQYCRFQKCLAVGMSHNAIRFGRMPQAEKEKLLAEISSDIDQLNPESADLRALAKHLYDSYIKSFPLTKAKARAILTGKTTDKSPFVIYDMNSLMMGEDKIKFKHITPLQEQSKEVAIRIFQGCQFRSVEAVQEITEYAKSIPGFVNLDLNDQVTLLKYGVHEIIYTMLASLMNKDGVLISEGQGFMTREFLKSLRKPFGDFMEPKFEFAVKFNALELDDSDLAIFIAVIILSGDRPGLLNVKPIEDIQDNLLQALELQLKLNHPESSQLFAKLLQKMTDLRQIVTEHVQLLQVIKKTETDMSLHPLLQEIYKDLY
Sequence of Glucocorticoid receptor (Homo sapiens) (P04150 whole entry, looked up): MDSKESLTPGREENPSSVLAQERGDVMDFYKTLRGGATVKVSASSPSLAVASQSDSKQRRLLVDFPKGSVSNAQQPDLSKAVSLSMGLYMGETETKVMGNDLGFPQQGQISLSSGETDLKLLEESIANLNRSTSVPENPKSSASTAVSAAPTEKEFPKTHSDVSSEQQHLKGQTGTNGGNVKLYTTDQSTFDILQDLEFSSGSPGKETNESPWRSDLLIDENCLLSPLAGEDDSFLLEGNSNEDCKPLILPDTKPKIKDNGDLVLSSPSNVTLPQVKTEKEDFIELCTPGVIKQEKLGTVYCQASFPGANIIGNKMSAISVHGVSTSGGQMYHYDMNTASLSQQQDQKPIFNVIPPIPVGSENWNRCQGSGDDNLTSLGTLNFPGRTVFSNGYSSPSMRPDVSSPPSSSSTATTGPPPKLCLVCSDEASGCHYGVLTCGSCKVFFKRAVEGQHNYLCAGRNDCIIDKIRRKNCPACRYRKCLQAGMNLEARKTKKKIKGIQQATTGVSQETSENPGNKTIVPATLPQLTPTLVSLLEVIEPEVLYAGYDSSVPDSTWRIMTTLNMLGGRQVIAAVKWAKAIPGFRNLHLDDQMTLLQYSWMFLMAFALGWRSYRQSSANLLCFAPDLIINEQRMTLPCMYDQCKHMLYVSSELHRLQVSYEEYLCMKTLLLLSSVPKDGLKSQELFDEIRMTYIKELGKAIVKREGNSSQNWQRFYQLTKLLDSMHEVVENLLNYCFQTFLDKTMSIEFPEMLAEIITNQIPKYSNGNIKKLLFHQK

CCOC(=O)CBr
-11.7%: max response [5]
inactive: Potency [1] | Potency [2] | outcome [3] | outcome [4] | outcome [6] | outcome [7] | outcome [8] | activity change % (negative = inhibition) [9] -6.62% | activation [10] -0.133% | Potency [11]

Cc1ccccc1[N+](=O)[O-]
inactive: outcome [12] | Potency [13] | Potency [2] | Potency [14] | activation [15] -7.47% | outcome [3] | outcome [4] | outcome [6] | outcome [16] | Potency [17] | outcome [7] | outcome [8] | activity change % (negative = inhibition) [9] 6.46% | Potency [11]
-51%: max response [5]

Clc1ccc(C(Cl)(Cl)Cl)c(Cl)c1
5.85%: max response [5]
inactive: Potency [1] | Potency [13] | Potency [2] | outcome [4] | outcome [6] | outcome [16] | Potency [17] | outcome [8] | activity change % (negative = inhibition) [9] 16.5% | Potency [18] | activation [10] -0.477% | Potency [11] | Potency [19]

[O-][Cl+2]([O-])O
inactive: Potency [1] | outcome [12] | Potency [13] | Potency [2] | Potency [14] | outcome [16] | outcome [7] | outcome [8] | Potency [18] | activation [10] -0.919% | Potency [11] | Potency [19]

O=[N+]([O-])c1cccc2c([N+](=O)[O-])cccc12
inactive: outcome [12] | Potency [13] | activation [15] -1.31% | outcome [3] | outcome [4] | outcome [6] | outcome [16] | activity change % (negative = inhibition) [9] -3.1% | activation [10] 0.0339% | Potency [19]
-9.5%: max response [5]

O=C(Cl)OCc1ccccc1
inactive: outcome [12] | Potency [2] | Potency [20] | Potency [14] | activation [15] -1.41% | outcome [3] | outcome [16] | Potency [18] | activation [10] -0.156% | Potency [19]

CCC[N+](=O)[O-]
-21.5%: max response [5]
inactive: Potency [1] | outcome [12] | Potency [13] | Potency [2] | outcome [4] | outcome [6] | outcome [16] | Potency [17] | outcome [7] | outcome [8] | activity change % (negative = inhibition) [9] -9.22% | activation [10] -0.704% | Potency [11] | Potency [19]

Nc1cc(Cl)ccc1Cl
inactive: Potency [1] | outcome [12] | Potency [2] | activation [15] -3.66% | outcome [3] | outcome [4] | Potency [19]

CC(C)(C)C(O)(CCc1ccc(Cl)cc1)Cn1cncn1 (stereo not drawn)
-43.6% and 58.8%: max response [5]
inactive: Potency [1] | outcome [12] | Potency [13] | Potency [2] | activation [15] 3.38% and -5.28% | outcome [3] | outcome [4] | outcome [6] | outcome [16] | Potency [17] | outcome [7] | outcome [8] | activity change % (negative = inhibition) [9] -8.05% and 4.64% | Potency [18] | activation [10] -0.348% and -1.3% | Potency [11]

CC(Cl)(Cl)Cl
inactive: Potency [1] | outcome [12] | Potency [13] | Potency [2] | outcome [4] | outcome [6] | outcome [16] | Potency [17] | outcome [7] | outcome [8] | activity change % (negative = inhibition) [9] 0.316% and -7.15% | Potency [18] | activation [10] -0.312% and 0.328% | Potency [11] | Potency [19]
-34.9% and 9.34%: max response [5]
